Measurements: paper PMC9911399, “Two distinct binding modes provide the RNA-binding protein RbFox with extraordinary sequence specificity”
Positions count from the first letter of the chain named. Whole data set: some 16,000 sequences, median “ka relative to ugcaugu” near 0.0091, cut for the highest 2% near 0.032. What follows is part of a selection rich in the highest values, with near analogues and random picks from the rest.

B1: CAAUGUA (DNA:RNA)
RNA: GGGAGACCGGAAUUCAGAUUGUCCCAAUGUAUUAAAUCCCGUCGUAGCCACCA
DNA 1: CAATCTGAATTCCGGTCTCCC
DNA 2: TGGTGGCTACGACGGGATT
B2: CUCAACC (DNA:RNA)
RNA: B1 RNA with A26U, A27C, U28A, G29A, U30C, A31C
DNA 1: CAATCTGAATTCCGGTCTCCC
DNA 2: TGGTGGCTACGACGGGATT
B3: GAUGAAG (DNA:RNA)
RNA: B1 RNA with C25G, A27U, U28G, G29A, U30A, A31G
DNA 1: CAATCTGAATTCCGGTCTCCC
DNA 2: TGGTGGCTACGACGGGATT
B4: ACGCGCU (DNA:RNA)
RNA: B1 RNA with C25A, A26C, A27G, U28C, U30C, A31U
DNA 1: CAATCTGAATTCCGGTCTCCC
DNA 2: TGGTGGCTACGACGGGATT
B5: GAGAGCU (DNA:RNA)
RNA: B1 RNA with C25G, A27G, U28A, U30C, A31U
DNA 1: CAATCTGAATTCCGGTCTCCC
DNA 2: TGGTGGCTACGACGGGATT
B6: ACGUGAA (DNA:RNA)
RNA: B1 RNA with C25A, A26C, A27G, U30A
DNA 1: CAATCTGAATTCCGGTCTCCC
DNA 2: TGGTGGCTACGACGGGATT
B7: CGUCAAG (DNA:RNA)
RNA: B1 RNA with A26G, A27U, U28C, G29A, U30A, A31G
DNA 1: CAATCTGAATTCCGGTCTCCC
DNA 2: TGGTGGCTACGACGGGATT
B8: CCUGCAA (DNA:RNA)
RNA: B1 RNA with A26C, A27U, U28G, G29C, U30A
DNA 1: CAATCTGAATTCCGGTCTCCC
DNA 2: TGGTGGCTACGACGGGATT
B9: UGAAAUG (DNA:RNA)
RNA: B1 RNA with C25U, A26G, U28A, G29A, A31G
DNA 1: CAATCTGAATTCCGGTCTCCC
DNA 2: TGGTGGCTACGACGGGATT
B10: UGAAUGU (DNA:RNA)
RNA: B1 RNA with C25U, A26G, U28A, G29U, U30G, A31U
DNA 1: CAATCTGAATTCCGGTCTCCC
DNA 2: TGGTGGCTACGACGGGATT
B11: UGAUUGU (DNA:RNA)
RNA: B1 RNA with C25U, A26G, G29U, U30G, A31U
DNA 1: CAATCTGAATTCCGGTCTCCC
DNA 2: TGGTGGCTACGACGGGATT
B12: CUGAAUC (DNA:RNA)
RNA: B1 RNA with A26U, A27G, U28A, G29A, A31C
DNA 1: CAATCTGAATTCCGGTCTCCC
DNA 2: TGGTGGCTACGACGGGATT
B13: CUGAAUG (DNA:RNA)
RNA: B1 RNA with A26U, A27G, U28A, G29A, A31G
DNA 1: CAATCTGAATTCCGGTCTCCC
DNA 2: TGGTGGCTACGACGGGATT
B14: CCCUGAA (DNA:RNA)
RNA: B1 RNA with A26C, A27C, U30A
DNA 1: CAATCTGAATTCCGGTCTCCC
DNA 2: TGGTGGCTACGACGGGATT
B15: CGCAUAC (DNA:RNA)
RNA: B1 RNA with A26G, A27C, U28A, G29U, U30A, A31C
DNA 1: CAATCTGAATTCCGGTCTCCC
DNA 2: TGGTGGCTACGACGGGATT
B16: AUGCGCC (DNA:RNA)
RNA: B1 RNA with C25A, A26U, A27G, U28C, U30C, A31C
DNA 1: CAATCTGAATTCCGGTCTCCC
DNA 2: TGGTGGCTACGACGGGATT
B17: AACACCC (DNA:RNA)
RNA: B1 RNA with C25A, A27C, U28A, G29C, U30C, A31C
DNA 1: CAATCTGAATTCCGGTCTCCC
DNA 2: TGGTGGCTACGACGGGATT
B18: AAUUUUC (DNA:RNA)
RNA: B1 RNA with C25A, A27U, G29U, A31C
DNA 1: CAATCTGAATTCCGGTCTCCC
DNA 2: TGGTGGCTACGACGGGATT
B19: ACAGCCG (DNA:RNA)
RNA: B1 RNA with C25A, A26C, U28G, G29C, U30C, A31G
DNA 1: CAATCTGAATTCCGGTCTCCC
DNA 2: TGGTGGCTACGACGGGATT
B20: UGGGCCC (DNA:RNA)
RNA: GGGAGACCGGAAUUCAGAUUGUCCUGGGCCCUUAAAUCCCGUCGUAGCCACCA
DNA 1: CAATCTGAATTCCGGTCTCCC
DNA 2: TGGTGGCTACGACGGGATT
B21: CUGGGCC (DNA:RNA)
RNA: B20 RNA with U25C, G26U, C29G
DNA 1: CAATCTGAATTCCGGTCTCCC
DNA 2: TGGTGGCTACGACGGGATT
B22: UGGGCCG (DNA:RNA)
RNA: B20 RNA with C31G
DNA 1: CAATCTGAATTCCGGTCTCCC
DNA 2: TGGTGGCTACGACGGGATT
B23: UGGGCCU (DNA:RNA)
RNA: B20 RNA with C31U
DNA 1: CAATCTGAATTCCGGTCTCCC
DNA 2: TGGTGGCTACGACGGGATT
B24: UGGGGCC (DNA:RNA)
RNA: B20 RNA with C29G
DNA 1: CAATCTGAATTCCGGTCTCCC
DNA 2: TGGTGGCTACGACGGGATT
B25: UGGCCGU (DNA:RNA)
RNA: B20 RNA with G28C, C30G, C31U
DNA 1: CAATCTGAATTCCGGTCTCCC
DNA 2: TGGTGGCTACGACGGGATT
B26: GACUUCU (DNA:RNA)
RNA: B1 RNA with C25G, A27C, G29U, U30C, A31U
DNA 1: CAATCTGAATTCCGGTCTCCC
DNA 2: TGGTGGCTACGACGGGATT
B27: UCCAGUC (DNA:RNA)
RNA: B1 RNA with C25U, A26C, A27C, U28A, A31C
DNA 1: CAATCTGAATTCCGGTCTCCC
DNA 2: TGGTGGCTACGACGGGATT
B28: GGCAUUG (DNA:RNA)
RNA: B1 RNA with C25G, A26G, A27C, U28A, G29U, A31G
DNA 1: CAATCTGAATTCCGGTCTCCC
DNA 2: TGGTGGCTACGACGGGATT
B29: ACCGGCA (DNA:RNA)
RNA: B1 RNA with C25A, A26C, A27C, U28G, U30C
DNA 1: CAATCTGAATTCCGGTCTCCC
DNA 2: TGGTGGCTACGACGGGATT
B30: UGGCAUG (DNA:RNA)
RNA: B20 RNA with G28C, C29A, C30U, C31G
DNA 1: CAATCTGAATTCCGGTCTCCC
DNA 2: TGGTGGCTACGACGGGATT
B31: AGGCAUC (DNA:RNA)
RNA: B20 RNA with U25A, G28C, C29A, C30U
DNA 1: CAATCTGAATTCCGGTCTCCC
DNA 2: TGGTGGCTACGACGGGATT
B32: AUGUCGU (DNA:RNA)
RNA: B20 RNA with U25A, G26U, G28U, C30G, C31U
DNA 1: CAATCTGAATTCCGGTCTCCC
DNA 2: TGGTGGCTACGACGGGATT
B33: AGGCAUG (DNA:RNA)
RNA: B20 RNA with U25A, G28C, C29A, C30U, C31G
DNA 1: CAATCTGAATTCCGGTCTCCC
DNA 2: TGGTGGCTACGACGGGATT
B34: CGGCAUG (DNA:RNA)
RNA: B1 RNA with A26G, A27G, U28C, G29A, A31G
DNA 1: CAATCTGAATTCCGGTCTCCC
DNA 2: TGGTGGCTACGACGGGATT
B35: UGGCAUC (DNA:RNA)
RNA: B20 RNA with G28C, C29A, C30U
DNA 1: CAATCTGAATTCCGGTCTCCC
DNA 2: TGGTGGCTACGACGGGATT
B36: GGCAUGU (DNA:RNA)
RNA: B20 RNA with U25G, G27C, G28A, C29U, C30G, C31U
DNA 1: CAATCTGAATTCCGGTCTCCC
DNA 2: TGGTGGCTACGACGGGATT
B37: GUCAUGU (DNA:RNA)
RNA: GGGAGACCGGAAUUCAGAUUGUCCGUCAUGUUUAAAUCCCGUCGUAGCCACCA
DNA 1: CAATCTGAATTCCGGTCTCCC
DNA 2: TGGTGGCTACGACGGGATT
B38: UGGCAUA (DNA:RNA)
RNA: B20 RNA with G28C, C29A, C30U, C31A
DNA 1: CAATCTGAATTCCGGTCTCCC
DNA 2: TGGTGGCTACGACGGGATT
B39: AGGCAUA (DNA:RNA)
RNA: B1 RNA with C25A, A26G, A27G, U28C, G29A
DNA 1: CAATCTGAATTCCGGTCTCCC
DNA 2: TGGTGGCTACGACGGGATT

biological target: T1, RBFOX1 RRM (Homo sapiens, UniProt Q9NWB1 109-208); assay: EMSA; HiTS-Eq, 1 nM pool, 10 min; buffer printed only for the single-RNA assays: 10 mM Tris pH 7.5, 150 mM NaCl, 3.4 mM EDTA, 0.001% NP-40, 30 C; details: tags: His6 N-terminal (pET28a); label: 5' 32P
T1 sequence: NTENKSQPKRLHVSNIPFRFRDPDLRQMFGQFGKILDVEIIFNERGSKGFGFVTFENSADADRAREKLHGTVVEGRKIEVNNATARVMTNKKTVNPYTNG
Procedure, shortened: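 Purified RbFox RRM (wild type or mutant) was equilibrated for 10 min in 50 µL with 1 nM of a 5′-radiolabelled pool of RNA with 7 randomized nucleotides, its flanks annealed to DNA oligonucleotides, across increasing protein concentrations. Free RNA was separated by 8% native PAGE, excised, reverse-transcribed, PCR-barcoded and sequenced on an Illumina HiSeq 2500. Relative association constants came from read-count changes of each variant against the control reaction, normalised to the cognate motif.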

First: B1
Second: B2
The binding signal of the first is higher: 0.00174 KA relative to UGCAUGU for the first, 0.000946 KA relative to UGCAUGU for the second.

First: B3
Second: B4
The binding signal of the first is higher: 0.0183 KA relative to UGCAUGU for the first, 0.00889 KA relative to UGCAUGU for the second.

First: B5
Second: B6
The binding signal of the first is higher: 0.016 KA relative to UGCAUGU for the first, 0.00505 KA relative to UGCAUGU for the second.

First: B7
Second: B8
The binding signal of the first is lower: 0.0065 KA relative to UGCAUGU for the first, 0.00899 KA relative to UGCAUGU for the second.

First: B9
Second: B10
The binding signal of the first is lower: 0.0128 KA relative to UGCAUGU for the first, 0.0386 KA relative to UGCAUGU for the second.

First: B11
Second: B12
The binding signal of the first is higher: 0.0253 KA relative to UGCAUGU for the first, 0.00905 KA relative to UGCAUGU for the second.

First: B13
Second: B14
The binding signal of the first is higher: 0.0348 KA relative to UGCAUGU for the first, 0.00426 KA relative to UGCAUGU for the second.

First: B15
Second: B16
The binding signal of the first is lower: 0.0068 KA relative to UGCAUGU for the first, 0.0101 KA relative to UGCAUGU for the second.

First: B17
Second: B18
The binding signal of the first is lower: 0.000265 KA relative to UGCAUGU for the first, 0.00788 KA relative to UGCAUGU for the second.

Compared with B19, B20 is higher in binding signal: 0.00101 KA relative to UGCAUGU for the first, 0.0266 KA relative to UGCAUGU for the second.

First: B21
Second: B22
The binding signal of the first is lower: 0.0274 KA relative to UGCAUGU for the first, 0.0335 KA relative to UGCAUGU for the second.

First: B23
Second: B24
The binding signal of the first is lower: 0.0237 KA relative to UGCAUGU for the first, 0.0345 KA relative to UGCAUGU for the second.

Compared with B25, B26 is lower in binding signal: 0.023 KA relative to UGCAUGU for the first, 0.0118 KA relative to UGCAUGU for the second.

First: B27
Second: B28
The binding signal of the first is lower: 0.00851 KA relative to UGCAUGU for the first, 0.0108 KA relative to UGCAUGU for the second.

First: B29
Second: B30
The binding signal of the first is lower: 0.00809 KA relative to UGCAUGU for the first, 0.696 KA relative to UGCAUGU for the second.

Compared with B31, B32 is higher in binding signal: 0.0123 KA relative to UGCAUGU for the first, 0.0142 KA relative to UGCAUGU for the second.

Compared with B33, B34 is lower in binding signal: 0.662 KA relative to UGCAUGU for the first, 0.573 KA relative to UGCAUGU for the second.

First: B35
Second: B36
The binding signal of the first is lower: 0.0211 KA relative to UGCAUGU for the first, 0.426 KA relative to UGCAUGU for the second.

Compared with B37, B38 is higher in binding signal: 0.0129 KA relative to UGCAUGU for the first, 0.0137 KA relative to UGCAUGU for the second.

In the case of B39, the binding signal is reported as 0.00927 KA relative to UGCAUGU.
